Measured values published in the supplement of paper PMC11001985.
Values without a mark were called inactive.

Compound: C#CCNC(=O)CCSSCCC(=O)NCCc1ccc(C=O)c(C=O)c1
Assay: lysine labeling ratio R10:1 (500 µM / 50 µM probe), SILAC-ABPP in living cells; higher = lower intrinsic lysine reactivity toward the probe, active = 2 or less
Conditions: HeLa; probe concentrations 500 vs 50 µM
In short: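 Measurements came from LC-MS/MS on a TIMS-TOF Pro of mixed SILAC light and heavy HeLa lysates after click to biotin-azide, trypsin digestion, neutravidin capture, DTT release and alkylation. Before lysis, the living cells sat in PBS at room temperature with 50 µM or 500 µM of an alkyne-tagged, disulfide-linked lysine probe, and labels were swapped forward and reverse. R per lysine is the median across both swap directions of the filtered median high-probe/low-probe MS1 peptide ratio. The cap is 20.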

Chain of UniProt Q15149 (Q15149 whole entry): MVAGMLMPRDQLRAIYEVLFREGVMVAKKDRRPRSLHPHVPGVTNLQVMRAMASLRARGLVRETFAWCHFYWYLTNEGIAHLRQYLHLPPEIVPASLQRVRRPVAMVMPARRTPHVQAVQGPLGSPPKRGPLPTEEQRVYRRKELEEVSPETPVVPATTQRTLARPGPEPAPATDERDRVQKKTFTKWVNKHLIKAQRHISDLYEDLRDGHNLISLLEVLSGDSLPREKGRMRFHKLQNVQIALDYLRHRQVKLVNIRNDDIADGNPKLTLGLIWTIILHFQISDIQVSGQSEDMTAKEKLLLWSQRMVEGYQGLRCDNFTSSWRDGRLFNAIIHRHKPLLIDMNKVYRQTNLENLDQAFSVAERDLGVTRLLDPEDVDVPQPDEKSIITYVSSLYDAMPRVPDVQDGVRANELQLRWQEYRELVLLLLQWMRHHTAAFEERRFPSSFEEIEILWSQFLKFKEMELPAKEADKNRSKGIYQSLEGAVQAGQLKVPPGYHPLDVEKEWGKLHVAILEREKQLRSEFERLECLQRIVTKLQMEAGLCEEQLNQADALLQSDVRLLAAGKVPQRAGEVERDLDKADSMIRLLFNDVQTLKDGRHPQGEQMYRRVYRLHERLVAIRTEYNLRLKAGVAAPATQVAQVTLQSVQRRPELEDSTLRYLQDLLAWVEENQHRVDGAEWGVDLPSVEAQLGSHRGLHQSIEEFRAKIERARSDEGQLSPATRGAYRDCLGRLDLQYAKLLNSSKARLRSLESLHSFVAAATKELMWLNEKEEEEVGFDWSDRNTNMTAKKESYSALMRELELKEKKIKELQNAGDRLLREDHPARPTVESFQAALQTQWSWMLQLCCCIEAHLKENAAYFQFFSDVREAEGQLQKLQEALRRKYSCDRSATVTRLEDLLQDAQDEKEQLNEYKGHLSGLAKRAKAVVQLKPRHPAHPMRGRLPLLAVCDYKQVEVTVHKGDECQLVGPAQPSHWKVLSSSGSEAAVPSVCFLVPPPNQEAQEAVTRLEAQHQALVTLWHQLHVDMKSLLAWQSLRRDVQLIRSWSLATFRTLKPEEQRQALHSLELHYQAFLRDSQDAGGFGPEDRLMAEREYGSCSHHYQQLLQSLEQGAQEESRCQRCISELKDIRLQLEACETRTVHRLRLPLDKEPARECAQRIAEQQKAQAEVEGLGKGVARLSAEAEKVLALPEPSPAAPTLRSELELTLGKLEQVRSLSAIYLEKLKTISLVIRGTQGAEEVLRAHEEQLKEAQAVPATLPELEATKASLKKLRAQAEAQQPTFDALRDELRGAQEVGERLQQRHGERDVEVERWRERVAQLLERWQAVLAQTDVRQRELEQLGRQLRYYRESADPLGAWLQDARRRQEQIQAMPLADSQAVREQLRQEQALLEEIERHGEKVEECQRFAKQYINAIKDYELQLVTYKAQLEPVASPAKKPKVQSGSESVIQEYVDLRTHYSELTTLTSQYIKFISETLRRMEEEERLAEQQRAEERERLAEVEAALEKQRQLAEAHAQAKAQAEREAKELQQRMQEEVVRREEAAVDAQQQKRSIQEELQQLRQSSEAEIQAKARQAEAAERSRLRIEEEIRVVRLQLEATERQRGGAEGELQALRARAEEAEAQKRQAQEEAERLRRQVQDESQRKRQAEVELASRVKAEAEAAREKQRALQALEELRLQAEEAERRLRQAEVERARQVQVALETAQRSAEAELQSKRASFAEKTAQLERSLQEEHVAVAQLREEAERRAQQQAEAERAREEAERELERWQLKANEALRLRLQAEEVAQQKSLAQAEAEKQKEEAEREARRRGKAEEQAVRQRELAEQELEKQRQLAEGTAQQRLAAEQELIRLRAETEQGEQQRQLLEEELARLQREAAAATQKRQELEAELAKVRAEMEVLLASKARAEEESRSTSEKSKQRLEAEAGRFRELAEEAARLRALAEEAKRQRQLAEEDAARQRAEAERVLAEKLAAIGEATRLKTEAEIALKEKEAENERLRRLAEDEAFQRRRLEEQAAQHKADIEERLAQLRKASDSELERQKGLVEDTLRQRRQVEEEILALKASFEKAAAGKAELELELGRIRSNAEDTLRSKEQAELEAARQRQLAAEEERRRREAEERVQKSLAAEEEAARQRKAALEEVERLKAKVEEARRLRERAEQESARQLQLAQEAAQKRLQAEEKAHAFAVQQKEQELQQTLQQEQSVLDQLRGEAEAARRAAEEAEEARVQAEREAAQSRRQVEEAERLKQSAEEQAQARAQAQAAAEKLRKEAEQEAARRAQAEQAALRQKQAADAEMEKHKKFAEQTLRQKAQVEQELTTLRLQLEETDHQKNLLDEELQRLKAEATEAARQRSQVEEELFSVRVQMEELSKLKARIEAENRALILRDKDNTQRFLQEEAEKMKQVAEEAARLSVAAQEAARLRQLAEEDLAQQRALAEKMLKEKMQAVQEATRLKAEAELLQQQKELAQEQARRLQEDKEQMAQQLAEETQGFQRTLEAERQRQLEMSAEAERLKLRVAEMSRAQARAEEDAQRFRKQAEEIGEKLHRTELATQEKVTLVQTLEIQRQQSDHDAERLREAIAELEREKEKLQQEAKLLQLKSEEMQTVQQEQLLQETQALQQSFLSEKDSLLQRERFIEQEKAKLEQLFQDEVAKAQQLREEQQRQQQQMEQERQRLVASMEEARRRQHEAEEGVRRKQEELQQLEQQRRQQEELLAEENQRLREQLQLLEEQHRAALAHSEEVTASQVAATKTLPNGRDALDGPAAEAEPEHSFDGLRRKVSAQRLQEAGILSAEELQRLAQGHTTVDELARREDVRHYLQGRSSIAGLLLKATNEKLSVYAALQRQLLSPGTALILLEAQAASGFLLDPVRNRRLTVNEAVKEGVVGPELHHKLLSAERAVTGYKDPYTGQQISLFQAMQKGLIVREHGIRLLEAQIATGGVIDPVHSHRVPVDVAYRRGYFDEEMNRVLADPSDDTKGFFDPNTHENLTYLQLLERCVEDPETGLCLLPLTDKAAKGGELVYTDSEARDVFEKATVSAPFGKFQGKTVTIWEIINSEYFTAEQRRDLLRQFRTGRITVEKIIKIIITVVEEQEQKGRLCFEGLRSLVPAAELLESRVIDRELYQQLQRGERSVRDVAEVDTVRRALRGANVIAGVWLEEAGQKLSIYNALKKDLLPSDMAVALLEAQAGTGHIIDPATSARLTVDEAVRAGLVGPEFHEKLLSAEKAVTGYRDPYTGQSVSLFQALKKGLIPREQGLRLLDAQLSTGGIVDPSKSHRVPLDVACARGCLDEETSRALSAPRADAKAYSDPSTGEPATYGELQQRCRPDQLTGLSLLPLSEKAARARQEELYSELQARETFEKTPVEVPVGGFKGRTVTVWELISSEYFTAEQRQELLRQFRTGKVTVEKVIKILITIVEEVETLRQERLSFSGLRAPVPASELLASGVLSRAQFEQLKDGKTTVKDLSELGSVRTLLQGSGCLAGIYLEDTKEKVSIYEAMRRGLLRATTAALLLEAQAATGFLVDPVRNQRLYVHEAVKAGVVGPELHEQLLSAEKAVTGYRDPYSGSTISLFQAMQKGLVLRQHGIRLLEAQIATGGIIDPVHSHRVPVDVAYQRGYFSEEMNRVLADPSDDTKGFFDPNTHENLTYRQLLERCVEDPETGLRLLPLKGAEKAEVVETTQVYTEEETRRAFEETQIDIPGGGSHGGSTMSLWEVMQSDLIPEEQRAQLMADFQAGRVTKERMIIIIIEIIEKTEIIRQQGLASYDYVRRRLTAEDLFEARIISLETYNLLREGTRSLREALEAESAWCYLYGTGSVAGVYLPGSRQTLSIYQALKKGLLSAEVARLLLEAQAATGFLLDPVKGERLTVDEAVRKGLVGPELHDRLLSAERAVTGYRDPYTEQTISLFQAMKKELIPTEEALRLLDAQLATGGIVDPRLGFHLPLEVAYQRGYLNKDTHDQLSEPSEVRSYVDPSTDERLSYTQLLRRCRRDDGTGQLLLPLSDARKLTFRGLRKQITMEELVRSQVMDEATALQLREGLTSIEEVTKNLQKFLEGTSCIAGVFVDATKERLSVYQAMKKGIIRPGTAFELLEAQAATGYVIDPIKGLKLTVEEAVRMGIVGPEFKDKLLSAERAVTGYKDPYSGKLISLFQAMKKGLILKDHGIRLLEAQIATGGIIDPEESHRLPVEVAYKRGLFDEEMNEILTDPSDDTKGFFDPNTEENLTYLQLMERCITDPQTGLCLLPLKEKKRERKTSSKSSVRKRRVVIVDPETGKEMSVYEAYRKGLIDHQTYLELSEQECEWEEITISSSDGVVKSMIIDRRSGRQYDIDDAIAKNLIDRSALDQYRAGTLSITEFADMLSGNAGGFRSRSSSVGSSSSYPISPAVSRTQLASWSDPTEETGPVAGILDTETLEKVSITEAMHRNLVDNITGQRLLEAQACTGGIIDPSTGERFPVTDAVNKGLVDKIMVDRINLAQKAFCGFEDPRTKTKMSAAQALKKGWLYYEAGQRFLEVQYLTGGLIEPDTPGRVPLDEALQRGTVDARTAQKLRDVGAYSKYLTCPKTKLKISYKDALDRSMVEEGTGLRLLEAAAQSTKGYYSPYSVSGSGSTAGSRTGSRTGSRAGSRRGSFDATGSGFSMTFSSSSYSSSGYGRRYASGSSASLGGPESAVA
Chain of UniProt Q9Y265 (Q9Y265 whole entry): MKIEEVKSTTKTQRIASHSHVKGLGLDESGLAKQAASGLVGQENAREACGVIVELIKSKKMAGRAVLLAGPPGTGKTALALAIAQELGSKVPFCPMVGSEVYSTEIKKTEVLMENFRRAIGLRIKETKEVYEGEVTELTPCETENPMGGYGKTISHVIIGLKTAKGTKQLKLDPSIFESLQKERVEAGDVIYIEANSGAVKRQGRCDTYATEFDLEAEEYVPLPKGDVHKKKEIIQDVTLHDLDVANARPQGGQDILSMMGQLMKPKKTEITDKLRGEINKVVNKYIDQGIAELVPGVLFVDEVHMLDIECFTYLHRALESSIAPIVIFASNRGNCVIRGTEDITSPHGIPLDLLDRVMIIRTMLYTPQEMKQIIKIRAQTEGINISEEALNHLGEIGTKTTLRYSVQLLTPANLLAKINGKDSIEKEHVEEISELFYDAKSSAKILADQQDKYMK

| Target | lysine labeling ratio R10:1 |
| --- | --- |
| DNAJB1 (lysine site: K21) (UniProt P25685) | 1 (active) |
| TUBA1A (lysine site: K338) (UniProt Q71U36) | 2 (active) |
| UniProt Q00341 (lysine site: K494) | 2.15 |
| FAT1 (lysine site: K894) (UniProt Q14517) | 2.53 |
| SPTAN1 (lysine site: K274) (UniProt Q13813) | 2.28 |
| HNRNPM (lysine site: K242) (UniProt P52272) | 1.67 (active) |
| UniProt Q15149 (lysine site: K746) | 2.49 |
| ATP1B1 (lysine site: K111) (UniProt P05026) | 2.14 |
| F11R (lysine site: K63) (UniProt Q9Y624) | 2.75 |
| IGF1R (lysine site: K713) (UniProt P08069) | 2.62 |
| FAT4 (lysine site: K1809) (UniProt Q6V0I7) | 1.9 (active) |
| HSPA9 (lysine site: K206) (UniProt P38646) | 2.48 |
| UniProt Q4KMG0 (lysine site: K149) | 1.47 (active) |
| SPTAN1 (lysine site: K1784) (UniProt Q13813) | 1.22 (active) |
| UniProt P62316 (lysine site: K18) | 2.06 |
| TF (lysine site: K135) (UniProt P02787) | 1.26 (active) |
| MSN (lysine site: K400) (UniProt P26038) | 3.75 |
| PSMA7 (lysine site: K28) (UniProt O14818) | 2.85 |
| KTN1 (lysine site: K617) (UniProt Q86UP2) | 1.17 (active) |
| ADAM9 (lysine site: K290) (UniProt Q13443) | 2.64 |

| Target | lysine labeling ratio R10:1 |
| --- | --- |
| LRP1 (lysine site: K4230) (UniProt Q07954) | 10.8 |
| UniProt Q96JJ7 (lysine site: K119) | 3.06 |
| NECTIN3 (lysine site: K249) (UniProt Q9NQS3) | 5.88 |
| P4HB (lysine site: K114) (UniProt P07237) | 6.39 |
| RAB8A (lysine site: K197) (UniProt P61006) | 2.44 |
| ANXA7 (lysine site: K268) (UniProt P20073) | 2.89 |
| PFKP (lysine site: K688) (UniProt Q01813) | 1.74 (active) |
| MYH9 (lysine site: K1459) (UniProt P35579) | 1.3 (active) |
| ITGA4 (lysine site: K526) (UniProt P13612) | 1.76 (active) |
| HMGN2 (lysine site: K18) (UniProt P05204) | 2.09 |
| ECE1 (lysine site: K401) (UniProt P42892) | 2.77 |
| CD9 (lysine site: K133) (UniProt P21926) | 5.95 |
| ITGB1 (lysine site: K551) (UniProt P05556) | 5.51 |
| KRT18 (lysine site: K407) (UniProt P05783) | 8.64 |
| RUVBL1 (lysine site: K182) (UniProt Q9Y265) | 0.748 (active) |
| UniProt Q15149 (lysine site: K3285) | 4.73 |
| WNT5A (lysine site: K208) (UniProt P41221) | 2.67 |
| LAMB1 (lysine site: K184) (UniProt P07942) | 1.21 (active) |
| CPM (lysine site: K338) (UniProt P14384) | 4.51 |
| UniProt P62269 (lysine site: K106) | 1.85 (active) |
